Measured values reported in PubChem BioAssay (Tox21).
Several values for one entry are separate records, joined by “and”; a condition that tells them apart may be missing. Identical values can stand only once. Records with an inconclusive call do not appear. Activity calls are given as the source filed them. Unless noted, calls come from the whole dose curve; as a rule, active = well fitted curve in the direction sought with a large enough effect in the repeat runs; inconclusive = weak or mixed curves; inactive = no such curve, though single readings can be large; an effect the other way counts as inactive or inconclusive.

Assays:
[1] = qHTS assay to test for compound auto fluorescence at 535 nm (green) in HEK293 cells (AID 720680)
[2] = qHTS assay to test for compound auto fluorescence at 460 nm (blue) in HEK293 cell free culture (AID 720681)
Summary of the method: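 Test compounds were pinned into cell-free culture medium (DMEM with 10% FBS) and fluorescence was read directly at Ex/Em 405/460 nm. Signals were expressed as fluorescence equivalents of triamterene, with DMSO vehicle as control.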

[3] = qHTS assay to test for compound auto fluorescence at 535 nm (green) in HEK293 cell free culture (AID 720682)
Summary of the method: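 Intrinsic compound fluorescence is measured in culture medium containing 10% FBS, with excitation at 485 nm and detection at 535 nm, referenced to fluorescein.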

[4] = qHTS assay to test for compound auto fluorescence at 590 nm (red) in HEK293 cell free culture (AID 720683)
Summary of the method: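 Tox21 10K library compounds were pinned into cell-free DMEM with 10% FBS and fluorescence was read at excitation 540 nm. Activity is expressed as Rose Bengal sodium equivalency.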

[5] = qHTS assay to test for compound auto fluorescence at 590 nm (red) in HepG2 cell free culture (AID 720684)
Summary of the method: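 Red fluorescence (540 nm excitation, 590 nm emission) was measured after compound transfer into cell-free MEM supplemented with 10% FBS. Values are equivalencies against Rose Bengal sodium.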

[6] = qHTS assay to test for compound auto fluorescence at 460 nm (blue) in HepG2 cell free culture (AID 720685)
Summary of the method: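 Compound (23 nL) or DMSO pinned into cell-free MEM with 10% FBS; blue fluorescence read at 405/460 nm excitation/emission, expressed as auto-fluorescence equivalency to triamterene.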

[7] = qHTS assay to test for compound auto fluorescence at 535 nm (green) in HepG2 cell free culture (AID 720686)
[8] = qHTS assay to test for compound auto fluorescence at 460 nm (blue) in HepG2 cells (AID 720687)
Summary of the method: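 Cells (2,000/well in MEM with 10% FBS) attached overnight at 37 C, then were exposed to compound or DMSO for 1 hr at 37 C, 5% CO2. Fluorescence read at Ex/Em 405/460 nm, expressed as triamterene-equivalent signal.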

[9] = qHTS assay to identify small molecule antagonists of the glucocorticoid receptor (GR) signaling pathway - cell viability counter screen (AID 720693); note: nearly all actives have a fitted effect of over 55% in size; note: potency is the fitted concentration of half-maximal effect
[10] = qHTS assay for identifying genotoxic compounds that show differential cytotoxicity against isogenic chicken DT40 cell lines with known DNA damage response pathways - Rev3 mutant cell line (AID 743014); note: nearly all actives have a fitted effect of over 55% in size; note: potency is the fitted concentration of half-maximal effect
[11] = qHTS assay for identifying genotoxic compounds that show differential cytotoxicity against isogenic chicken DT40 cell lines with known DNA damage response pathways - Rad54/Ku70 mutant cell line (AID 743015); note: nearly all actives have a fitted effect of over 60% in size; note: potency is the fitted concentration of half-maximal effect
[12] = qHTS assay to identify small molecule antagonists of the androgen receptor (AR) signaling pathway - cell viability counter screen (AID 743033; note: nearly all actives have a fitted effect of over 45% in size)
[13] = qHTS assay to identify small molecule antagonists of the androgen receptor (AR) signaling pathway using the MDA cell line - cell viability counter screen (AID 743041; note: nearly all actives have a fitted effect of over 45% in size; note: potency is the fitted concentration of half-maximal effect)
Summary of the method: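 MDA-kb2 AR-luc human breast carcinoma cells (MMTV-luciferase, AR/GR responsive) were treated with compounds plus R1881 agonist for 16 h at 37 °C. Viability was read as CellTiter-Fluor fluorescence in the same wells as the reporter assay.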

[14] = biological target: Glucocorticoid receptor (Homo sapiens) (UniProt P04150); experiment: qHTS assay to identify small molecule antagonists of the glucocorticoid receptor (GR) signaling pathway (AID 720692; active = well fitted inhibition curve with a large enough effect in the signal ratio in the repeat runs, not every such curve was filed as active; the % refers to the signal ratio; note: potency is the fitted concentration of half-maximal effect)
Summary of the method: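 GR-bla HeLa cells (beta-lactamase reporter under glucocorticoid response element) were pre-plated 4 h at 37 C, treated with compounds plus 5 nM dexamethasone (final) for 18 h, then read by LiveBLAzer B/G FRET fluorescence after 2 h.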

[15] = qHTS assay for identifying genotoxic compounds that show differential cytotoxicity against isogenic chicken DT40 cell lines with known DNA damage response pathways - wild type cell line (AID 743012); note: nearly all actives have a fitted effect of over 60% in size; note: potency is the fitted concentration of half-maximal effect
Summary of the method: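 Parental DNA repair-proficient DT40 cells, 300 per well, were pre-incubated ~0.5 h at 37 C/5% CO2, pin-dosed with compounds in DMSO, then incubated 40 h. Viability was read as CellTiter-Glo luminescence after 30 min at room temperature.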

[16] = biological target: Androgen receptor (Homo sapiens) (UniProt P10275); experiment: qHTS assay to identify small molecule antagonists of the androgen receptor (AR) signaling pathway (AID 743035; active = well fitted inhibition curve with a large enough effect in the signal ratio in the repeat runs, not every such curve was filed as active; the % refers to the signal ratio; note: potency is the fitted concentration of half-maximal effect)
Summary of the method: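 HEK293 cells stably carrying a UAS-driven beta-lactamase reporter (AR-UAS-bla GripTite) were plated for 4 h at 37C, then given compound and the agonist R1881 and incubated 16 h. Reporter activity was read by LiveBLAzer B/G FRET fluorescence after 2 h at room temperature.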

[17] = biological target: Androgen receptor (Homo sapiens) (UniProt P10275); experiment: qHTS assay to identify small molecule agonists of the androgen receptor (AR) signaling pathway using the MDA cell line (AID 743040; note: nearly all actives have a fitted effect of over 20% in size)
Summary of the method: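 MDA-kb2 breast carcinoma cells stably carrying an MMTV-driven luciferase reporter (AR- and GR-responsive) were seeded and held 5 h at 37C, 0% CO2, then exposed to compounds in DMSO for 16 h. Luminescence was read 30 min after ONE-Glo addition.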

[18] = biological target: Androgen receptor (Homo sapiens) (UniProt P10275); experiment: qHTS assay to identify small molecule antagonists of the androgen receptor (AR) signaling pathway using the MDA cell line (AID 743042; note: nearly all actives have a fitted effect of over 55% in size; note: potency is the fitted concentration of half-maximal effect)
Summary of the method: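 MDA-kb2 cells (human breast carcinoma, stably carrying an MMTV-luciferase reporter responsive to AR and GR) were plated at 3,000 cells/well and preincubated 5 hr at 37C, then given compound plus R1881 agonist for 16 h. ONE-Glo luminescence was read.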

[19] = biological target: Glucocorticoid receptor (Homo sapiens) (UniProt P04150); experiment: qHTS assay to identify small molecule agonists of the glucocorticoid receptor (GR) signaling pathway (AID 720691; active = well fitted activation curve with a large enough effect in the signal ratio in the repeat runs, not every such curve was filed as active; the % refers to the signal ratio); conditions: GR-bla HeLa, beta-lactamase reporter ratio, 18 h; activation: at 62.4 µM (top of the series)
Summary of the method: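 GR-bla HeLa cells (beta-lactamase reporter under glucocorticoid response element) were plated 4 h at 37 C/5% CO2, given compounds in DMSO, and incubated 18 h at 37 C. LiveBLAzer B/G FRET substrate was added for 2 h at room temperature, then fluorescence intensity read.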

[20] = biological target: Androgen receptor (Homo sapiens) (UniProt P10275); experiment: qHTS assay to identify small molecule agonists of the androgen receptor (AR) signaling pathway (AID 743036; active = well fitted activation curve with a large enough effect in the signal ratio in the repeat runs, with a control signal flat, not every such curve was filed as active; the % refers to the signal ratio)
Summary of the method: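 Agonist activity was scored by beta-lactamase reporter fluorescence in stably transfected HEK293 cells exposed to compounds for 16 h at 37C and 5% CO2. Substrate loading took 2 h at room temperature.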

Measured: Potency

Sequence of Glucocorticoid receptor (Homo sapiens) (P04150 whole entry, looked up): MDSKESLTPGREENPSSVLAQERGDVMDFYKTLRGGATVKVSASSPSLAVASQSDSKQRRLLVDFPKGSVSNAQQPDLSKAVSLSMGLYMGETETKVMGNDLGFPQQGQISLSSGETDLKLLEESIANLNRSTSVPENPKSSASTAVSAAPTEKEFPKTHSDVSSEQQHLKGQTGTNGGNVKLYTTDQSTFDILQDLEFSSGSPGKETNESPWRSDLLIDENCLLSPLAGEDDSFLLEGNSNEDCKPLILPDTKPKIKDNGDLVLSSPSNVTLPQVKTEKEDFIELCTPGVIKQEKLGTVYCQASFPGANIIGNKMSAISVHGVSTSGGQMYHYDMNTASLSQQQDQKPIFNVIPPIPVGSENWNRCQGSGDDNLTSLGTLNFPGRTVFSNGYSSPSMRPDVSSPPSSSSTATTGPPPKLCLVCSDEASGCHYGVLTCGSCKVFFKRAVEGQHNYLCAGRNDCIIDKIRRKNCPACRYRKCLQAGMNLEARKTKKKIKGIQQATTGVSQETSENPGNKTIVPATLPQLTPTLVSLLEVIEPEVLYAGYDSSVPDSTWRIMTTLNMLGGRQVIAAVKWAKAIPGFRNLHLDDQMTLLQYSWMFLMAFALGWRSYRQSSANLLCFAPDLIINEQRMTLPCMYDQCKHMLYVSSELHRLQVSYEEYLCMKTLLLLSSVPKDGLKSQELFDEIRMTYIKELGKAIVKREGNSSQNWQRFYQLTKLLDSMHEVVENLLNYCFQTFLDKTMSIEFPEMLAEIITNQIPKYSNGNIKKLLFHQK
Sequence of Androgen receptor (Homo sapiens) (P10275 whole entry, looked up): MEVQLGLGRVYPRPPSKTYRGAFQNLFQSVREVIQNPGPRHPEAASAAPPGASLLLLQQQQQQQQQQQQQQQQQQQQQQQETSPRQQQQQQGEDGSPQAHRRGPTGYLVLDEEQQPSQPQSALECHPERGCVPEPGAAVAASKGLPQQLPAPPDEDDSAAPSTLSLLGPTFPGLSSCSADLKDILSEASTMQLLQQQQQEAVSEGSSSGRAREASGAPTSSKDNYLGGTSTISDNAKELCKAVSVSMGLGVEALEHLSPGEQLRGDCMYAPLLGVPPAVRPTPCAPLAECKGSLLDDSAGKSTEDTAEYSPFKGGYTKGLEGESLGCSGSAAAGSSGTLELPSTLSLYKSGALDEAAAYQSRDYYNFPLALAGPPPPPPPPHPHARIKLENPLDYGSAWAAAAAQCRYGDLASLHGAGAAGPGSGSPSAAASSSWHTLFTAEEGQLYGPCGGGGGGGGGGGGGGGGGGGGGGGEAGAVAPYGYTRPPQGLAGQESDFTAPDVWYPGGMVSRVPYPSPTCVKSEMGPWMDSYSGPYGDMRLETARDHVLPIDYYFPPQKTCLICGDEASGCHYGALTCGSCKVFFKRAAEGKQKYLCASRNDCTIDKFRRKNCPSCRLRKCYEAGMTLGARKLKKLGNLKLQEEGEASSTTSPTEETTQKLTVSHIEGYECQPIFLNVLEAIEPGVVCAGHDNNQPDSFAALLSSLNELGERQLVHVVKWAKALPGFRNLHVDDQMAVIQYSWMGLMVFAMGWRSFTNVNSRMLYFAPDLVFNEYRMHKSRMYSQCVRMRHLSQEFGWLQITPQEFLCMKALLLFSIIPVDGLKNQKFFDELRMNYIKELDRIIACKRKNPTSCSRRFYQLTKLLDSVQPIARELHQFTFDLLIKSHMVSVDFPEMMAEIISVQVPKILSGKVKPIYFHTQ

CSCC[C@H](NC(=O)[C@H](Cc1ccc(OS(=O)(=O)O)cc1)NC(=O)[C@@H](N)CC(=O)O)C(=O)NCC(=O)N[C@@H](Cc1c[nH]c2ccccc12)C(=O)N[C@@H](CCSC)C(=O)N[C@@H](CC(=O)O)C(=O)N[C@@H](Cc1ccccc1)C(N)=O
not listed: [14] | [15] | [16] | [17] | [18] | [19] | [20]
inactive: all other assays above

COC(=O)C[C@](O)(CCCC(C)(C)O)C(=O)O[C@@H]1C(OC)=CC23CCCN2CCc2cc4c(cc2[C@H]13)OCO4 (stereo partly specified)
active: [14] 0.169 µM | [9] 1.2 µM and 1.07 µM | [15] 29.8 nM and 23.7 nM | [10] 21.1 nM and 26.6 nM | [11] 0.0237 µM | [16] 75.6 nM and 67.4 nM | [13] 0.0531 µM | [18] 0.0211 µM
not listed: [8] | [12] | [19] | [20]
inactive: all other assays above

CC(Cc1ccc(O)c(O)c1)C(C)Cc1ccc(O)c(O)c1 (stereo unspecified)
active: [15] 13.7 µM | [10] 30.6 µM | [11] 15.4 µM
not listed: [9] | [14] | [16] | [17] | [18] | [19] | [20]
inactive: all other assays above

COC(=O)[C@H]1[C@H]2C[C@H]3c4[nH]c5ccccc5c4CCN3C[C@H]2CC[C@@H]1O
not listed: [8] | [14] | [16] | [17] | [18] | [19] | [20]
inactive: all other assays above

CCN(CC)CCn1c(=O)c(Cc2ccc(OC)cc2)nc2ccccc21
active: [10] 29.8 µM
not listed: [8] | [11] | [15] | [16] | [17]
inactive: all other assays above

S=C1NC=NC2N=CNC12 (stereo unspecified)
inactive: [1] | [2] | [3] | [4] | [5] | [6] | [7] | [8] | [13]
active: [15] 54.5 µM | [10] 48.6 µM
